Sa ugtP lethal: growth inhibition of ugtP-null S. aureus, primary screen, RN4220 ugtP deletion, OD600. 16 h. growth inhibition, % (concentration not given with the values). 0.54% of 330,000 active. AID 1259309, 2017; in the data active means growth inhibition above about 68%
Y pestis TopoI: Yersinia pestis topoisomerase I inhibitors, primary screen, biochemical, cleavage product accumulation, plate reader, single point | DNA topoisomerase I (Yersinia pestis CO92) | Y. pestis Topo-I cleavage product accumulation | activity, % at 10 µM | 0.064% of 360,000 active; in the data active means activity above about 50%, passing the limit was not always enough; inconclusive means no clear call, values can overlap the other calls
Sa RN4220 lethal: growth inhibition of S. aureus RN4220, primary screen, OD600. 16 h. inhibition, % (concentration not given with the values). 0.33% of 330,000 active. AID 1259311, 2017; in the data active means inhibition above about 85%
Mtb hypoxia inh: PubChem AID 1159583 | 0.1% of 300,000 active | fluorescence inhibition, % (test concentration not listed) | M. tuberculosis hypoxia-regulated fluorescent reporter, fluorescence; in the data active means fluorescence inhibition mostly above about 23%, no sharp cut-off; inactive means mostly below about 17%
TcdB GH inh: TcdB glycohydrolase inhibitors, primary screen, biochemical, single point, plate reader | TcdB glycohydrolase enzymatic assay | Toxin B (Clostridioides difficile), P18177 | inhibition, % at 9.99 µM | 0.24% of 350,000 active; in the data active means inhibition above about 10%
Target sequence (P18177 whole entry, looked up): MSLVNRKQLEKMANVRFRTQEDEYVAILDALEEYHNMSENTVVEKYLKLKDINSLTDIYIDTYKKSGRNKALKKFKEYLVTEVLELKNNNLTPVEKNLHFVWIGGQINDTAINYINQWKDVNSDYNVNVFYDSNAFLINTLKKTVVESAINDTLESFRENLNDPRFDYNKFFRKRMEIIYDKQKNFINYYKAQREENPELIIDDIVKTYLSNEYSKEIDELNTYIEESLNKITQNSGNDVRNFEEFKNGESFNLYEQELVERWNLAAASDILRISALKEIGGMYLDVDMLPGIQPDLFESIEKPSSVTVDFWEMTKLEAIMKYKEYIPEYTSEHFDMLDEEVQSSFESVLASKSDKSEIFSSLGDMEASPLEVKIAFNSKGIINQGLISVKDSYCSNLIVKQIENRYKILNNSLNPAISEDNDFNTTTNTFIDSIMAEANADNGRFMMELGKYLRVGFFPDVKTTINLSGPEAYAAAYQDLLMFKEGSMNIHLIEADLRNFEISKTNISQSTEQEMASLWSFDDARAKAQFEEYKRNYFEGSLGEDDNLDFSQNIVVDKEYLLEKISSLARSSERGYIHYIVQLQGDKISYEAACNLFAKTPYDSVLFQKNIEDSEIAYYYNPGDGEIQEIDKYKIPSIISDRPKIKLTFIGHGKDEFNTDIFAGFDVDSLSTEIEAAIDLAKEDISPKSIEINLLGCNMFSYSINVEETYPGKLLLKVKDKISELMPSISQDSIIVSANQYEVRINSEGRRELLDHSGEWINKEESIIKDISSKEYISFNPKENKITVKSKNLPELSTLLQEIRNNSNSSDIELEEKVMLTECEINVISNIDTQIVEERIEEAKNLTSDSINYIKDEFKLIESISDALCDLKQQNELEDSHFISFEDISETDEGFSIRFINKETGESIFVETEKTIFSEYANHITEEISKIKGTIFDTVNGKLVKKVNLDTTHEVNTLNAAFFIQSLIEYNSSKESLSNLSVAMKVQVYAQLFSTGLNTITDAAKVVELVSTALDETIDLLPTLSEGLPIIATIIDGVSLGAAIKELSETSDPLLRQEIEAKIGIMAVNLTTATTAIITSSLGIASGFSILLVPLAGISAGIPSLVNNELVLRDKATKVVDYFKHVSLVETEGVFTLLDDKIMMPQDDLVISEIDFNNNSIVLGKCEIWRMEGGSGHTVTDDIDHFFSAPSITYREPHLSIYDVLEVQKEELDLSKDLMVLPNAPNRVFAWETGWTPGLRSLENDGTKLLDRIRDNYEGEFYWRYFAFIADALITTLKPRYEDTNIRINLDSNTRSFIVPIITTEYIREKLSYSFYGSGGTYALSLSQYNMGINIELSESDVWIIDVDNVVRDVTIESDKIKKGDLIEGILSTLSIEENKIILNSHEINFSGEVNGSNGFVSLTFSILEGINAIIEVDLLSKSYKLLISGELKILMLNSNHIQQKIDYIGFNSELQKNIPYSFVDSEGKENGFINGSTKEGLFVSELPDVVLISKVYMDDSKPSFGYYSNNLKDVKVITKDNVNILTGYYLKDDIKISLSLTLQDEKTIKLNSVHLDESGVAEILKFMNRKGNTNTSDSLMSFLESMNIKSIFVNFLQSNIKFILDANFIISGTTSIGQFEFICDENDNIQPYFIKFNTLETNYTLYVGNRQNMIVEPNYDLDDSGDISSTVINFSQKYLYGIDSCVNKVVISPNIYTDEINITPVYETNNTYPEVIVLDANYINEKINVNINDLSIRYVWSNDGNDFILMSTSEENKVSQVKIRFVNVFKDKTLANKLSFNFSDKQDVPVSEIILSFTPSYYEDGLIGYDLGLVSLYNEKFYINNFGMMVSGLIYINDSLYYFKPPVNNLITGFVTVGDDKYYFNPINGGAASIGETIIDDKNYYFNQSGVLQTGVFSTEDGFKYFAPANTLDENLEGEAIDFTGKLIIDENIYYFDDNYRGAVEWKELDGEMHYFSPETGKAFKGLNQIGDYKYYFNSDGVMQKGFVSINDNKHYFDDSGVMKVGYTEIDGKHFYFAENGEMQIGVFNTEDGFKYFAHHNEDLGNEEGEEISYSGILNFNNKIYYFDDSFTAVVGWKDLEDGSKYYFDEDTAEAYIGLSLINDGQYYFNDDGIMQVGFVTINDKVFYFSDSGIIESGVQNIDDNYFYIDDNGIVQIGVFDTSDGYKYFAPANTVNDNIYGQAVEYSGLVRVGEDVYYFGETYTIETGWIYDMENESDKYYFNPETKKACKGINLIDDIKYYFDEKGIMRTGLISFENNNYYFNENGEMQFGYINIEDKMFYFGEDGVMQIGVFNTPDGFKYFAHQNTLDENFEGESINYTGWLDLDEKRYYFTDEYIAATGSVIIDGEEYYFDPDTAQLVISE
BioA inh-1: M. tuberculosis BioA enzyme inhibitors, primary screen, biochemical, plate reader, single point, HTS. 7,8-diaminopelargonic acid synthase BioA (Mycobacterium tuberculosis). purified M. tuberculosis BioA enzyme. inhibition, % at 9.99 µM. 0.096% of 360,000 active. AID 602481, 2012; in the data active means inhibition above about 40%; inconclusive means no clear call, values can overlap the other calls
BioA inh-2: Mtb BioA enzyme inhibitors, dose response, biochemical, plate reader, cherry-pick samples, set 03 | shares compounds with BioA inh-1 | purified BioA enzyme | max activity, % | 310 tested, under 10 active | AID 651679, 2012;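 further: top concentration of the dilution series was 10 µM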
HepG2 tox 2: cytotoxicity in HepG2 cells, dose response, cytotoxicity control, cell-based, plate reader, cherry-pick, two tests | shares compounds with BioA inh-1 | max activity, % | 310 tested, under 10 active
3T3 cytotox 5: cytotoxicity in NIH3T3 fibroblasts, dose response, cytotoxicity control, cell-based, plate reader, cherry-pick, two tests. shares compounds with BioA inh-1. activity change, negative = cytotoxicity, % at 26 µM. 310 tested, under 10 active. AID 651900, 2012
Numbers stand for hits; 0 = inactive; ? = inconclusive; - = no result shown. Rows were chosen to be rich in hits. Some 0.75% of all compounds tested hit in one or more screens of this group. Unless noted, how the calls were made is not given here.

SMILES	Sa ugtP lethal	Y pestis TopoI	Sa RN4220 lethal	Mtb hypoxia inh	TcdB GH inh	BioA inh-1	BioA inh-2	HepG2 tox 2	3T3 cytotox 5
C/C=C/c1ccc2c(c1)O[C@@H](CN(C)C(=O)c1ccc3c(c1)OCO3)[C@@H](C)CN([C@@H](C)CO)S2(=O)=O	-	-	-	-	0	46.3	0	0	0
C=CCn1c(CNc2ccccc2)nnc1SCC(=O)NN=Cc1ccc(O)cc1O	0	-	0	-	-	-	-	-	-
CC(C)(C)NC(=O)C1CN(Cc2cccnc2)CCN1CC(O)CC(Cc1ccccc1)C(=O)NC1c2ccccc2CC1O (centres undefined)	0	-	0	0	-	-	-	-	-
CON(C)C(=O)C=CCCCCNC(=O)OC(C)(C)C	0	-	0	0	-	-	-	-	-
O=C(c1cccc(F)c1)N1CC[C@@H]2[C@H]1c1cc(-c3cccc(F)c3)ccc1N[C@@H]2CO	-	-	-	-	-	73.1	0	0	0
Cc1cc(C)c2sc(NC(=O)c3ccc([N+](=O)[O-])o3)nc2c1	0	0	0	0	0	0	-	-	-
CCOC(=O)C1C2COc3ccc(Cl)cc3C2N2C(=O)c3ccccc3NC(=O)[C@@]12C (some centres undefined)	0	-	0	0	-	-	-	-	-
CC(=NO)c1ccccc1C(=O)O	0	-	0	-	-	-	-	-	-
COc1ccc(Cc2c(-c3ccc(OC)c(OC)c3)nc3ccc(C)cn23)c(C)c1	-	-	-	-	0	78.7	0	0	0
O=C(Nc1ccc2oc(-c3ccncc3)nc2c1)c1ccccc1	0	0	0	0	0	0	-	-	-
COc1ccccc1C1=CC(=O)CC(c2ccc(F)cc2)C1 (centres undefined)	0	-	0	0	-	-	-	-	-
COc1ccc(CCNC(=O)c2cnc3n(c2=O)CCS3)cc1OC	0	0	0	0	-	47.7	0	0	0
O=C(Nc1cccnc1)c1ccc(N2CCCC2)c([N+](=O)[O-])c1	0	0	0	0	0	72.1	0	0	0
COc1ccc(NC(=O)c2cnc(C)cn2)cc1-n1cnnn1	0	0	0	0	-	51.2	0	0	0
COc1cccc(-c2ccc3c(c2)[C@H]2[C@H](CCN2C(=O)C2CCC2)[C@@H](CO)N3)c1	-	-	-	-	-	59.8	0	0	0
CO[C@H]1CN(C)C(=O)c2ccc(NC(C)=O)cc2OC[C@@H](C)N(C(=O)C2CCCCC2)C[C@H]1C	-	-	-	-	0	53.4	0	0	0
CCOC(=O)c1c(N)sc(C(N)=O)c1C	0	0	0	0	-	57.9	0	0	0
C/C=C/c1ccc2c(c1)O[C@@H](CN(C)C(=O)Cc1cccnc1)[C@H](C)CN([C@H](C)CO)S2(=O)=O	-	-	-	-	0	55.9	0	0	0
COC(=O)[C@@]12CCCCN1C(c1ccc(-c3ccc(F)cc3)c(OC)c1)C1C(=O)N(C)C(=O)C12 (some centres undefined)	0	-	0	0	-	-	-	-	-
COc1ccc(C2C(=C(O)c3ccc4c(c3)CC(C)O4)C(=O)C(=O)N2CCN2CCOCC2)cc1 (centres undefined)	0	-	0	0	-	-	-	-	-
COc1ccc(C(=O)/C=C/c2ccc(O)cc2)c(O)c1C/C=C(\C)CCC=C(C)C	0	0	0	-	0	0	-	-	-
O=C(Nc1ccc(N2CCOCC2)c(Cl)c1)c1cccnc1	0	0	0	-	-	47.3	0	0	0
CCOc1ccc(C(=O)CC(Sc2ccc(C)cc2)C(=O)O)cc1 (centres undefined)	0	0	0	0	0	0	-	-	-
CCC(=O)Nc1ccc2c(c1)C(=O)N(C)C[C@H](OC)[C@@H](C)CN(C(=O)NC(C)C)[C@@H](C)CO2	-	-	-	-	0	0	-	-	-
Cc1ccc(C(=O)Nc2ccc(N3CCCC3)cc2)cc1	0	0	0	0	0	0	-	-	-
SMILES	Sa ugtP lethal	Y pestis TopoI	Sa RN4220 lethal	Mtb hypoxia inh	TcdB GH inh	BioA inh-1	BioA inh-2	HepG2 tox 2	3T3 cytotox 5
Cc1cc(NC(=O)CN(C)S(=O)(=O)c2cnc[nH]2)ccc1Br	0	0	0	0	0	41.6	0	0	0
Cc1nnc(N2CCC(C(=O)N3CCCCC3)CC2)c2nn(-c3ccc(Cl)cc3)c(C)c12	0	0	0	0	-	51.0	0	0	0
CCC(=O)N(Cc1ccco1)c1nc(-c2ccccc2)cs1	0	0	0	0	-	0	-	-	-
FC(F)(F)c1ccc(Cl)c(NC(=S)N/N=C/c2ccccc2C(F)(F)F)c1	-	0	-	-	0	-	-	-	-
CCOC(=O)CNC(=O)c1sc2ncnc(N3CCc4ccccc4C3)c2c1C	0	0	0	0	0	63.4	0	0	0
O=C(ON=Cc1ccc(N2CCOCC2)c([N+](=O)[O-])c1)c1ccc(F)cc1	0	-	0	0	-	-	-	-	-
CCCCC=CC(NC(=O)c1ccc(C(=O)OC)cc1)c1ccccc1 (centres undefined)	0	-	0	0	-	-	-	-	-
CC(=NNC(=O)c1cc(C)oc1C)c1ccc(N2CCOCC2)cc1	0	-	0	0	-	-	-	-	-
O=C(NN=Cc1ccc2c(c1)OCO2)c1cc2ccccc2o1	0	-	0	0	-	-	-	-	-
COc1ccc(NC(=O)c2ccc(-n3cncn3)c([N+](=O)[O-])c2)cc1OC	0	0	0	0	0	65.6	0	0	0
COC(=O)C1=C(C)Nc2sc(C(N)=O)c(N)c2C1c1ccncc1 (centres undefined)	0	0	0	0	0	76.5	0	0	0
COc1ccc(Cc2c(-c3ccc(OC)c(OC)c3)nc3c(C)cc(Br)cn23)c(C)c1	-	-	-	-	0	68.8	0	0	0
CC(=NNC(=O)c1cc(-c2ccc(Cl)s2)[nH]n1)c1ccncc1	0	-	0	0	-	-	-	-	-
COc1c2c(cc(O)c1C(C)=O)OC(C)(C)C=C2	0	0	0	0	0	0	-	-	-
C[C@@H](C(=O)N1CCN(Cc2ccc3c(c2)OCO3)CC1)n1nnc2ccccc2c1=O	0	0	0	0	0	70.1	0	0	0
O=C(Nc1ccccc1)N1CCN(Cc2ccc3c(c2)OCO3)CC1	0	0	0	-	0	76.1	0	?	?
Cc1c(C(N)=O)sc(N)c1C(=O)OC(C)C	0	0	0	0	-	91.5	0	0	0
CC(=O)n1cc(C2C=C(C(=O)NCc3ccccc3)OC(OCCCCO)C2)c2ccccc21 (centres undefined)	0	-	0	0	-	-	-	-	-
COc1cc(-c2n[nH]c(=S)n2C(C)c2ccccc2)cc(OC)c1OC (centres undefined)	0	0	0	0	0	64.4	0	0	0
O=C(Nc1ccc(F)c(F)c1)c1ccc(-n2cncn2)c([N+](=O)[O-])c1	0	0	0	0	0	78.6	0	0	0
Cc1nn(CC(=O)NN=Cc2cccs2)c(C)c1[N+](=O)[O-]	0	-	0	0	-	-	-	-	-
O=C(c1ccc(Br)s1)N1CCN(Cc2ccc3c(c2)OCO3)CC1	0	0	0	0	-	59.0	0	0	0
CC(=N/N=C1/NC(=O)C(CC(=O)Nc2ccc(C)c(Cl)c2)S1)C(C)(C)C (centres undefined)	0	-	0	0	-	-	-	-	-

Assay outcomes from PubChem.
